# Shown are actives, neighbours in structure and some others; about 4.1% of the full set was active somewhere.
# Gli-Sufu block – Gli-Sufu pathway antagonism; Sufu-KO-LIGHT fibroblasts, Gli luciferase reporter luminescence; inhibition, % at 5 µM; 340,000 compounds, 0.74% hits; AID 588413;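 active means inhibition above about 55%, limit read from the data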;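 further: 0% = DMSO-treated cells and 100% = wells with medium but no cells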
# KLF5 inhibitor – inhibitors of KLF5 expression. DLD-1 KLF5 promoter-luciferase reporter, luminescence. inhibition, % at 5 µM. 290,000 compounds, 0.23% hits. AID 1700;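 active means inhibition above a per-plate limit of that plate's mean compound inhibition plus 3 SD, cut at about 60% in these data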;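 further: 0% = DMSO wells and 100% = LY294002 at 200 µM; higher means less KLF5 promoter-driven luciferase light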
# 697 NFkB inh – lowers PMA/ionomycin-induced NF-kB signal in 697 B cells. 697 B-cell NF-kB luciferase reporter, 16 h. 330,000 compounds, 0.33% hits. inhibition, % at 4 µM; in the data active means inhibition above about 35%
# Mdm2-MdmX inh – human Mdm2/MdmX binding inhibition; SaOS-2 split-luciferase Mdm2/MdmX complementation, luminescence; inhibition, % at 8 µM; 330,000 compounds, 3% hits; AID 485346;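 active means inhibition of at least 50% at 8 µM in the primary screen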
# Target sequence (O15151 whole entry, looked up): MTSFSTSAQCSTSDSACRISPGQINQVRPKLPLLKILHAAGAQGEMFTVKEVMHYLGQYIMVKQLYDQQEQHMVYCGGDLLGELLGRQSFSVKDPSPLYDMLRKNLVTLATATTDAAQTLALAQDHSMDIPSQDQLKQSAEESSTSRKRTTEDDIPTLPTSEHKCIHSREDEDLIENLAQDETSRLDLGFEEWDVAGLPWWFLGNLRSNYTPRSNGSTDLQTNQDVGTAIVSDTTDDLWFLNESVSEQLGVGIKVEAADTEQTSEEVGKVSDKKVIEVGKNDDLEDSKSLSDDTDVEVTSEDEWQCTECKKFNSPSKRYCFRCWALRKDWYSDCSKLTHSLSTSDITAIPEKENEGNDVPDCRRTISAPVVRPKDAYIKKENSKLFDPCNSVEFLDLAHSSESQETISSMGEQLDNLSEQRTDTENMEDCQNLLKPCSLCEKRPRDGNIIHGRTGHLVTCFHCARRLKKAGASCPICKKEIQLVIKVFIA
# Target sequence (Q00987 whole entry, looked up): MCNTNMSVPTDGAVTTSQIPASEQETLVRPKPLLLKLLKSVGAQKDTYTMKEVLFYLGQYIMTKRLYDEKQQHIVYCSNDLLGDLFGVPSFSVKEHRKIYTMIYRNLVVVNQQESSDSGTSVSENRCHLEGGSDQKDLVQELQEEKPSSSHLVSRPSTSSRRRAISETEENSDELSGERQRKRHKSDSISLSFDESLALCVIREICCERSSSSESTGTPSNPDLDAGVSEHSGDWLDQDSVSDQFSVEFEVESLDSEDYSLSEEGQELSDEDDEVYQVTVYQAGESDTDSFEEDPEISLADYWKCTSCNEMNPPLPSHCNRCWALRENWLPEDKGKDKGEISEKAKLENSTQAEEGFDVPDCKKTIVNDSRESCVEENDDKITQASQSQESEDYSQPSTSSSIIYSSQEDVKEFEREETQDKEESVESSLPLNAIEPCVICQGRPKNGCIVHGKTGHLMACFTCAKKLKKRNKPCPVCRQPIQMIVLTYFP
# Jurkat NFkB inh – inhibitors of the PMA/ionomycin-induced NF-kB reporter in Jurkat cells; PMA/ionomycin-induced NF-kB luciferase reporter, luminescence; 330,000 compounds, 0.53% hits; AID 435003; inhibition, % at 4 µM; in the data active means inhibition above about 50%
# aSyn UTR inh – MLPCN primary screen, SNCA 5' untranslated region; alpha-synuclein 5'UTR reporter, inhibitor activity; inhibition, % (tested at 7.5 µM); 300,000 compounds, 0.82% hits; in the data active means inhibition above about 60%;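 further: H4 neuroglioblastoma cells stably carrying SNCA 5'UTR luciferase fusion; 0% = DMSO wells and 100% = positive control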
# Mdm2-MdmX conf – human Mdm2/MdmX binding inhibition, confirmed; shares compounds with Mdm2-MdmX inh; luminescent assay; inhibition, % at 8 µM; 10,000 compounds, 55% hits; in the data active means inhibition above about 40%
# Full FLuc ctr – full-length luciferase inhibition in Mdm2/MdmX counter-screen; AID 504607; 6,200 compounds, 77% hits; shares compounds with Mdm2-MdmX inh; SaOS-2 full-length luciferase counterscreen, luminescence; inhibition, % at 8 µM;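 active means mean inhibition at 8 µM reaching about 37%, which flags the compound as non-specific, limit read from the data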;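 further: p53-null SaOS-2 cells with luciferase driven by a doxycycline-inducible promoter; compound on cells about two nights before reading with doxycycline added after day one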
# * marks the source's active call; other numbers are inactive results; . = no result shown.
SMILES,Gli-Sufu block,KLF5 inhibitor,697 NFkB inh,Mdm2-MdmX inh,Jurkat NFkB inh,aSyn UTR inh,Mdm2-MdmX conf,Full FLuc ctr
O=C(Nc1nnc(Cc2ccc([N+](=O)[O-])cc2)s1)Nc1ccccc1F,-2,-33,8,37,4,26,.,.
CCOc1ccc(C(=O)NCc2ccc3c(c2)OCO3)cc1OCC,2,-35,0,7,-12,40,.,.
COc1cc(Br)cc(/C=C/c2ccc3cccc(O)c3n2)c1O,5,-34,-16,81*,1,27,68*,51*
N#CCOc1coc(CN2CCN(c3ccccc3)CC2)cc1=O,-14,-30,13,2,4,-5,.,.
Oc1ccc(Nc2nc(-c3ccccc3O)nc3ccccc23)cc1,4,6,1,54*,-4,-35,24,.
CCOC(=O)C1=C(C)n2c(s/c(=C/c3cccc([N+](=O)[O-])c3)c2=O)=NC1c1ccc(O)c(OC)c1 (centres undefined),13,4,20,82*,16,-39,77*,26
CC(=O)n1cc(N(C(=O)CCl)c2ccc([N+](=O)[O-])cc2)c2ccccc21,5,-14,-12,98*,-4,37,80*,42*
C[C@@]12C(=O)Nc3cc(F)c(F)cc3C(=O)N1[C@H]1c3cc(Cl)ccc3OC[C@@H]1[C@@H]2c1ccccc1,17,.,16,51*,15,.,34,.
CC(C)c1nc(SCC(=O)N2CCCc3ccccc32)c2c(=O)n(C)c(=O)n(C)c2n1,14,-7,-3,55*,-9,29,47*,51*
Cc1cc(C)c2c(CCl)cc(=O)oc2c1,-3,-8,13,70*,5,91*,61*,100*
c1ccc(C[n+]2ccc3ccccc3c2)cc1,0,.,-25,1,-5,9,.,.
Cc1cc(=O)n2nc(N3CCCC(C(=O)NC4CCC(C)CC4)C3)sc2n1 (centres undefined),-26,1,3,20,-5,4,.,.
O=C(CCN1C(=O)/C(=C\c2ccccc2)SC1=S)Nc1ccc(C(=O)O)cc1,12,4,0,3,-16,20,.,.
CCOC(=O)C1=C(C)N(C)C(=O)NC1c1cc2c(cc1[N+](=O)[O-])OCO2 (centres undefined),23,17,0,15,10,-8,.,.
O=C(/C=C/c1ccccc1)Nc1cc(NC(=O)/C=C/c2ccccc2)cc(C(=O)O)c1,7,-4,21,-9,5,-21,.,.
O=C(Nc1ccc(N2CCOCC2)cc1)c1cnccn1,-24,44,-19,54*,8,67*,32,.
COc1cc2cc(-c3ccc(OC)c(OC)c3C)nc(N)c2cc1OC,46,.,-13,94*,47,96*,70*,62*
COc1cc(-c2nc3cnccn3c2Nc2ccc(C)cc2)ccc1O,-2,-64,-21,69*,-27,22,8,.
COc1cc([C@H]2OC[C@H]3[C@@H]2CO[C@@H]3c2ccc(O[C@H]3O[C@H](CO)[C@@H](O)[C@H](O)[C@H]3O)c(OC)c2)ccc1O[C@@H]1O[C@H](CO)[C@@H](O)[C@H](O)[C@H]1O,3,.,-10,-14,-4,.,.,.
COc1cc(-c2nc3cnccn3c2Nc2ccccc2)ccc1O,4,-18,6,57*,-13,24,38,94*
Cc1c(Br)ccc(NC(=O)Cn2nc(-c3cccs3)ccc2=O)c1C,-2,-4,5,5,-3,8,.,.
O=C(C1CCCN(c2ncnc3c2nc2n3CCCCC2)C1)N1CCN(c2ccccc2)CC1 (centres undefined),23,-56,-17,24,13,-148,.,.
O=C1CCNc2cc3ccccc3cc21,-6,3,-7,65*,13,78*,61*,49*
CC1(C)Cc2c(sc(NC(=O)C(=O)N3CCOCC3)c2C(N)=O)CO1,1,-26,3,0,4,2,.,.
